These results are taken from PubChem BioAssay AID372 (MTDP, 2006).

Structures are written as SMILES. Out of some 100,000 compounds screened, about 770 (0.77%) were called active. The list comes from a sample in which actives are over-represented; it also holds similar structures and randomly drawn compounds. Unmarked numbers belong to inactive results. Rule as the data show it: active = inhibition above about 50%; inactive = the rest.

This test addresses Gag-Pol polyprotein (Human immunodeficiency virus type 1 group M subtype B (isolate HXB2)) (UniProt P04585). As to the kind of experiment: RNase H inhibition, HIV 1 Gag Pol polyprotein, FRET biochemical assay, screening (AID 372). The following applies: HIV-1 RT RNase H, FRET RNA/DNA substrate fluorescence; at 10 µM; active compounds read high.
On to `COc1ccc(C2/C(=C(/O)c3ccccc3)C(=O)C(=O)N2c2ccc(C)cc2)cc1` (stereo unspecified), for which the inhibition (usually the change of the read-out against control, counted positive when it falls) is 7%.

For `N#Cc1cc2c(N)c(C(=O)c3ccccc3)sc2nc1N`, the inhibition is 8%.

For the molecule `COc1cc(/C=C2\SC(N)=NC2=O)cc(Br)c1OCc1cccc2ccccc12`, the inhibition is 30%.

Turning to `O=C(NCC1CCCO1)/C(=C/c1cccc(Oc2ccccc2)c1)NC(=O)c1ccccc1` (stereo unspecified), the inhibition is 0%.

For `Cc1ccc2cccc(OS(=O)(=O)c3ccccc3C)c2n1`, the inhibition is 58% (active).

On to `C=CCc1cccc2cc(C(=O)Nc3ccccc3)c(=O)oc12`, for which the inhibition was 12%.

`COc1ccc(/C=C2\SC(=S)N(CCC(=O)OC3CCCCC3)C2=O)cc1`: the inhibition was 4%.

`O=C1NC(=O)N(c2ccccc2F)C(=O)/C1=C/c1ccc(I)o1`: the inhibition is 0%.

On to `O=C(Nc1ccc(-c2nc3ccc(NC(=O)c4ccccc4)cc3[nH]2)cc1)c1ccccc1`, for which the inhibition was 4%.

As to `O=C(CCN1C(=O)/C(=C/c2ccc(Cl)cc2)SC1=S)Nc1nccs1`, the inhibition is 10%.

With `Cc1cccc(OCCn2cc(C=C3C(=O)NC(=S)NC3=O)c3ccccc32)c1`, the inhibition is 7%.

As to `O=C(COc1ccc(Br)cc1)Nc1ccc(F)cc1F`, the inhibition is 0%.

Turning to `O=C(/C=C/c1cccs1)Nc1ncc(Cc2ccccc2Cl)s1`, the inhibition is 4%.

As for `Oc1c(Cl)cc(Cl)cc1/C=N/N=C/c1cc(Cl)cc(Cl)c1O`, the inhibition is 15%.

Consider `CCOc1ccc(N(CC(=O)NCCSCc2ccc(Cl)cc2)S(C)(=O)=O)cc1`, for which the inhibition is 22%.

Regarding `COc1ccc(-c2cc(C(=O)Nc3cccc(Cl)c3)c3ccccc3n2)cc1OC`, the inhibition was 14%.

Turning to `COC(=O)c1c(C)oc2cc(Br)c(OC(=O)c3cccc([N+](=O)[O-])c3)cc12`, the inhibition is 0%.

Consider `COc1cc(/C=C2\SC(=S)NC2=O)cc(Cl)c1OS(=O)(=O)c1ccccc1`, for which the inhibition was 11%.

As for `Cc1nnc(N/N=C/c2cccc([N+](=O)[O-])c2)[nH]c1=O`, the inhibition is 8%.

`O=C(N/N=C/c1ccccc1[N+](=O)[O-])c1ccccc1`: the inhibition is 28%.

In the case of `O=C(N/N=C/c1ccc(-c2ccc(Cl)cc2Cl)o1)c1ccccc1`, the inhibition is 15%.

As to `Cc1cc(Br)cc(C)c1NC(=O)c1cccnc1`, the inhibition is 2%.

For `O=C(CSc1nc2ccccc2s1)NNC(=S)NC1CCCCC1`, the inhibition was 56% (active).

On to `Brc1ccccc1OCCCCCn1ccnc1`, for which the inhibition is 5%.

In the case of `C=CCOC(=O)C1=C(C)N(CC)C(=O)NC1c1ccc(Br)cc1` (stereo unspecified), the inhibition is 4%.

For `O=C1C(=O)N(c2cccc([N+](=O)[O-])c2)C(c2ccccc2F)/C1=C(/O)c1ccccc1` (stereo unspecified), the inhibition is 8%.

Turning to `COc1ccc(C(=O)NC(=S)Nc2ccc(-c3nc4cc(Cl)ccc4o3)cc2)cc1[N+](=O)[O-]`, the inhibition is 53% (active).

Consider `Cc1nc2sccn2c1-c1csc(Nc2ccc(O)cc2)n1`, for which the inhibition was 12%.

For the molecule `COc1ccc(I)cc1S(=O)(=O)Oc1cccc2ccc(C)nc12`, the inhibition is 25%.

Turning to `O=C1NC(=O)N(c2ccc(Br)cc2)C(=O)/C1=C/c1ccco1`, the inhibition was 12%.

Consider `Cc1ccc(-c2nc3cc(NC(=O)c4sc5ccccc5c4Cl)ccc3o2)cc1`, for which the inhibition was 20%.

For `COc1ccc(C2=C/C(=C/c3ccccc3OC)C(=O)O2)c(OC)c1`, the inhibition was 2%.

As for `O=C1NC(=O)N(c2ccccc2)C(=O)/C1=C\c1ccc(-c2ccc([N+](=O)[O-])cc2)o1`, the inhibition is 7%.

In the case of `COc1ccc(NC(=O)c2ccc(-c3ccccc3)cc2)cc1`, the inhibition is 8%.

For the molecule `CN1C(=O)/C(=C/c2cccn2-c2ccc([N+](=O)[O-])cc2)SC1=S`, the inhibition is 42%.

With `Oc1c(Br)ccc(Cl)c1C=Nc1cccc2nsnc12`, the inhibition is 8%.

With `CCCCOC(=O)C1=C(C)NC(=O)NC1c1ccc(Br)cc1` (stereo unspecified), the inhibition is 23%.

For the molecule `CCOC(=O)C1=C(C)N=c2s/c(=C\c3ccc(-c4cc(C)c(C)c([N+](=O)[O-])c4)o3)c(=O)n2C1c1ccc(Cl)cc1` (stereo unspecified), the inhibition was 37%.

Regarding `CC(c1ccccc1)C1CC(=O)N(c2ccc(I)cc2)C1=O` (stereo unspecified), the inhibition was 54% (active).

On to `CCC1CCc2c(sc(NC(=O)c3ccc([N+](=O)[O-])cc3Cl)c2C(=O)OC)C1` (stereo unspecified), for which the inhibition is 0%.

As for `Oc1ccc(Br)cc1/C=N/c1c(-c2ccco2)nc2ccccn12`, the inhibition is 15%.

Turning to `O=C(Nc1nnc(SCc2ccccc2)s1)c1cccc2ccccc12`, the inhibition was 3%.

Take `Cc1cc(C)c2oc(-c3ccc(C)c(NC(=S)NC(=O)c4cccc(F)c4)c3)nc2c1`: the inhibition is 0%.

Turning to `Cc1cccnc1NS(=O)(=O)c1cc(Cl)ccc1Cl`, the inhibition is 10%.

For `O=C(O)/C=C\C(=O)Nc1ccc(N2CCOCC2)c(C(=O)O)c1`, the inhibition was 5%.

Regarding `Cc1cccc(/C=N/NC(=O)c2ccc(O)c(O)c2)c1`, the inhibition was 56% (active).

As to `Brc1ccc(-c2nnnn2-c2ccccc2)cc1`, the inhibition was 12%.

Regarding `CCCC(=O)Nc1ccc(NC(=O)c2ccccc2[N+](=O)[O-])cc1`, the inhibition is 7%.

For `COc1ccc(C(=O)Nc2ccc(NC(=O)c3ccco3)c(OC)c2)cc1Cl`, the inhibition is 1%.

In the case of `Cc1ccc2nc(-c3ccc(NC(=O)/C=C/c4ccc(Cl)cc4)cc3)oc2c1`, the inhibition was 48%.

For `O=S(=O)(Nc1cccc(Br)c1)c1ccc2ccccc2c1`, the inhibition is 50% (active).

Turning to `Cc1cc(/C=N/NC(N)=S)c(C)n1-c1ccc(Cl)cc1`, the inhibition was 23%.

`O=C1N=c2ccccc2=C1c1sc(=S)[nH]c1O`: the inhibition was 6%.

On to `Cc1ccc([N+](=O)[O-])cc1-c1ccc(/C=C2/C(=O)NC(=O)N(C)C2=O)o1`, for which the inhibition is 27%.

For the molecule `O=C(/C=C/c1ccco1)Nc1ccc2oc(-c3ccccc3)nc2c1`, the inhibition was 15%.

As for `O=C(Nc1nnc(CSCc2ccc(Cl)cc2Cl)s1)Nc1ccc(Cl)cc1Cl`, the inhibition was 33%.

As to `CC(=O)c1cccc(NC(=O)c2ccc(-c3ccccc3[N+](=O)[O-])o2)c1`, the inhibition is 13%.

Take `COc1cccc(N=Cc2c(O)ccc3ccccc23)c1`: the inhibition was 13%.

As for `CC(C)=NNC(=O)/C(=C/C=C/c1ccccc1)NC(=O)c1ccccc1`, the inhibition is 7%.

For the molecule `Clc1cccc(C=Nc2ccc(-c3ccc(N=Cc4cccc(Cl)c4Cl)cc3)cc2)c1Cl`, the inhibition was 17%.

As to `COc1cccc(C2/C(=C(\O)c3ccc(Cl)cc3)C(=O)C(=O)N2CCCCCC(=O)O)c1` (stereo unspecified), the inhibition was 16%.

Regarding `Cc1ccc([N+](=O)[O-])cc1-c1ccc(/C=C(\C#N)c2nc3ccccc3[nH]2)o1`, the inhibition was 58% (active).

For `O=c1nc(/C=C/c2ccc(-c3ccc(Cl)c([N+](=O)[O-])c3)o2)cc(C(F)(F)F)[nH]1`, the inhibition is 54% (active).

On to `N#C/C(=C\C=C\c1ccccc1[N+](=O)[O-])c1nc(-c2cc3cc([N+](=O)[O-])ccc3oc2=O)cs1`, for which the inhibition was 6%.

On to `COc1cc(/C=C2\C(=O)NC(=O)N(C(C)(C)C)C2=O)cc(OC)c1O`, for which the inhibition is 18%.

Take `O=C(/C=C/c1ccc(-c2cc(Cl)cc(Cl)c2)o1)c1ccccc1`: the inhibition was 51% (active).

Take `COc1ccc(/C=C2/SC(=O)N(CC(=O)Nc3ccc(C)c(C)c3)C2=O)cc1OC`: the inhibition was 22%.

As for `Cc1ccc(-c2nc(N/N=C/c3ccccc3)c3ccccc3n2)cc1`, the inhibition was 10%.

On to `CCn1c(NC(=O)c2ccc(Cl)cc2)nc2ccccc21`, for which the inhibition is 4%.

As for `CCc1ccc(C2Nc3ccc4ccccc4c3C3=C2C(=O)CC(C)(C)C3)cc1` (stereo unspecified), the inhibition was 19%.

On to `O=Cc1cccc(OCc2ccc(Cl)cc2Cl)c1`, for which the inhibition is 32%.

`Cc1cccc(NC(=O)C(=O)NNC(=O)c2ccccc2C)c1`: the inhibition was 4%.

Regarding `O=C(/C=C/c1ccccc1)Nc1nc2ccc(Br)cc2s1`, the inhibition is 48%.

For `CC1=C(C#N)C(c2cccc(F)c2)C2=C(CC(c3ccccc3)CC2=O)N1` (stereo unspecified), the inhibition is 11%.

On to `NC1=NC(=O)/C(=C/c2ccc(OC(=O)c3cccc([N+](=O)[O-])c3)cc2)S1`, for which the inhibition is 51% (active).

For `CCSc1nnc(NC(=O)c2ccc(Cl)cc2)s1`, the inhibition was 4%.

For the molecule `CCOc1ccc2ccc(OCC)c(/C=C3/C(=O)NC(=O)N(Cc4ccco4)C3=O)c2c1`, the inhibition is 26%.

With `CCOC(=O)C1CCCN(C(=O)c2cc(C(=O)OC)cc([N+](=O)[O-])c2)C1` (stereo unspecified), the inhibition is 16%.

For the molecule `COc1ccc(N2C(=O)/C(=C/c3ccc(-c4ccc([N+](=O)[O-])c(C)c4)o3)SC2=S)cc1`, the inhibition was 64% (active).

Regarding `COc1ccc2oc(=O)c(-c3csc(Nc4ccc(C(C)=O)cc4)n3)cc2c1`, the inhibition was 1%.

As to `O=C1NC(=O)N(Cc2ccco2)C(=O)/C1=C\c1ccc(-c2ccc([N+](=O)[O-])cc2)o1`, the inhibition is 17%.

For `Cc1ccc(N2NC(=O)/C(=C/c3ccc(O)c(O)c3)C2=O)cc1C`, the inhibition was 52% (active).

As for `COc1cc(C(=O)Nc2ccc(/C=C/C(=O)c3ccccc3)cc2)cc(OC)c1OC`, the inhibition is 63% (active).

As to `CC1=C(C(=O)OCc2ccccc2)C(c2ccc(C)s2)NC(=O)N1` (stereo unspecified), the inhibition is 55% (active).

Regarding `COc1ccc(-c2nc3cc(NC(=S)NC(=O)c4ccccc4C)ccc3o2)cc1Cl`, the inhibition is 56% (active).

As for `O=C(Nc1ccc2oc(-c3ccccc3F)nc2c1)C(Cl)(Cl)Cl`, the inhibition was 8%.

As to `O=[N+]([O-])c1ccc(N/N=C/c2ccc(Cl)c([N+](=O)[O-])c2)cc1`, the inhibition is 8%.

Regarding `O=C(N/C(=C/c1cccc(Br)c1)C(=O)N1CCOCC1)c1ccccc1`, the inhibition is 5%.

On to `O=C(/C=C/c1ccco1)Nc1ccc2nn(-c3ccc(Cl)cc3)nc2c1`, for which the inhibition is 50% (active).

Turning to `O=c1c(O)c(-c2ccc(O)c(O)c2)oc2cc(O)cc(O)c12`, the inhibition was 73% (active).

For `O=C(/C=C/c1ccccc1F)c1c(-c2ccccc2)c2cc(Cl)ccc2[nH]c1=O`, the inhibition was 48%.

Take `O=C(/C=C/c1ccco1)Nc1nc2ccc(Br)cc2s1`: the inhibition is 59% (active).

`COc1ccc(-n2nc3ccc(NC(=O)/C=C/c4ccco4)cc3n2)cc1`: the inhibition was 48%.

In the case of `Cc1ccc(-c2cc(=O)c3cc(C)ccc3o2)cc1`, the inhibition is 11%.

Turning to `O=C(COc1ccc(Br)cc1Cl)NCCc1ccccc1`, the inhibition was 16%.

Regarding `COc1ccc(-n2nc3ccc(NC(=O)c4ccc(C)c(C)c4)cc3n2)cc1`, the inhibition is 8%.
